Experimental data as given in PubChem BioAssay.
Calls of active or inactive are those of the source.

Columns and labels:
[1] = A549 cell viability effects, profiling panel, calcein-AM fluorescence, 48 h, basal (AID 1162); conditions: higher = more signal
[2] = adipocyte viability effects, profiling panel, cell-based, 3T3-L1 adipocytes, calcein-AM fluorescence, 48 h, basal (AID 1163); conditions: 3T3-L1 adipocytes viability, higher = more signal
[3] = HepG2 cell viability effects, profiling panel, calcein-AM fluorescence, 48 h, basal (AID 1164); conditions: higher = more signal
[4] = MM1S cell viability effects, profiling panel, calcein-AM fluorescence, 48 h, basal (AID 1165); conditions: higher = more signal;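 further: viability of MM1S multiple myeloma cells under basal unstimulated conditions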
[5] = basal RPMI8226 viability, no added stimulus, profiling panel, cell-based, calcein-AM fluorescence, 48 h, PK04 Diversity Set (AID 1166); conditions: RPMI8226 myeloma viability, higher = more signal;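 further: cells grown under basal conditions without added stimulus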
[6] = basal HepG2 mitochondrial membrane potential changes, profiling panel, cell-based, JC-1 fluorescence, 24 h, 100 nL compound (AID 1167); conditions: higher = more signal
[7] = basal 3T3-L1 adipocyte mitochondrial potential changes, profiling panel, cell-based, JC-1 fluorescence, 3T3-L1 adipocytes, 24 h, 100 nL compound (AID 1168); conditions: JC-1 mitochondrial fluorescence, higher = more signal, called active from +8 up or from −8 down
[8] = basal RPMI8226 mitochondrial membrane potential changes, profiling panel, cell-based, JC-1 fluorescence, 24 h, 100 nL compound (AID 1169); conditions: RPMI8226 myeloma, JC-1 mitochondrial potential fluorescence, higher = more signal
[9] = basal MM1S mitochondrial membrane potential changes, profiling panel, cell-based, JC-1 fluorescence, 24 h, 100 nL compound (AID 1170); conditions: higher = more signal
[10] = A549 lung cancer cell viability effects, profiling panel, resazurin fluorescence, 24 h, PK04 Diversity Set (AID 1171); conditions: higher = more signal, called active from +8 up or from −8 down
Further: test concentration not given here.

| Structure (SMILES) | z-score [1] | z-score [2] | z-score [3] | z-score [4] | z-score [5] | z-score [6] | z-score [7] | z-score [8] | z-score [9] | z-score [10] |
| --- | --- | --- | --- | --- | --- | --- | --- | --- | --- | --- |
| NCCCCCNC(=O)[C@H]1C[C@H]2C(=O)N[C@@H](Cc3ccccc3)C(=O)N2[C@H]1c1cccc(OCCO)c1 | 1.15 | -0.14 | 1.19 | 0.079 | 0.226 | 0.96 | -0.67 (inactive) | -0.288 | 0.948 | 1.35 (inactive) |
| COC(=O)[C@@]1(Cc2ccc(OC)cc2)[C@H]2c3cc(C(=O)N(C)C)n(Cc4ccc(C(F)(F)F)nc4)c3C[C@H]2CN1C(=O)c1ccccc1 | 0.212 | -0.624 | 0.106 | -0.589 | -0.782 | 0.117 | -0.29 (inactive) | 0.0192 | -1.03 | 0.248 (inactive) |
| O=C(O)[C@H]1C[C@H]2C(=O)N3CCC[C@H]3C(=O)N2[C@H]1c1ccc(O)cc1 | 0.835 | 0.469 | 0.0504 | -0.8 | 0.0046 | 1.38 | -0.0658 (inactive) | -0.703 | -0.22 | 0.799 (inactive) |
| O=C1OCCC=C[C@H]2OC34C=CCN(CCN5CCOCC5)C(=O)[C@H]3N(CCCCCO)C(=O)[C@@H]4C12 (stereo not given in full) | 0.478 | 0.0858 | 1.02 | -0.0119 | 0.218 | 0.575 | 0.172 (inactive) | -0.152 | -0.355 | 0.203 (inactive) |
| COC(=O)[C@]1(CCC(=O)OC(C)(C)C)N=C(c2ccc(OCCCO)cc2)O[C@@H]1c1ccccc1 | -1.32 | 0.899 | -1.08 | -3.43 | -3.1 | -2.23 | -0.205 (inactive) | -0.734 | 0.903 | -1.99 (inactive) |
| CCOC(=O)C[C@H]1[C@H](OC(=O)c2cc3ccccc3oc2=O)[C@@H](NC(=O)CC(C)C)c2cc(OCCCO)ccc2N1C(=O)c1ccccc1 | -0.276 | 1.52 | 0.314 | 0.117 | -0.0793 | 1.14 | 0.9 (inactive) | -0.882 | 0.915 | -1.33 (inactive) |
| CO[C@H]1O[C@H](CO)[C@@H](OC(=O)Nc2ccccc2-c2ccccc2)[C@H](OC(=O)Nc2ccccc2-c2ccccc2)[C@@H]1OC(=O)Nc1ccccc1-c1ccccc1 | -0.378 | 0.159 | -0.0639 | -0.857 | -1.24 | 0.0618 | 1.6 (inactive) | -0.194 | 1.33 | -0.387 (inactive) |
| COCCCNC(=O)[C@@]1(Cc2ccccc2CN=[N+]=[N-])N=C(c2ccc(OCCCO)cc2)O[C@H]1c1ccccc1CN=[N+]=[N-] | -0.768 | 1.56 | -0.983 | -2.88 | -3.94 | 1.57 | 2.31 (inactive) | -1.2 | -2.64 | -1.2 (inactive) |
| O=C1[C@@]23C=C(Br)[C@H](C[C@@H]2COC3)[C@]12CO2 | -0.186 | -0.959 | -1.1 | -3.17 | -2.02 | -2.21 | -1.42 (inactive) | -1.3 | -2.19 | -0.453 (inactive) |
| COCCOC(=O)N1C(=O)[C@@]2(c3cc(C#CC4(O)CCCCCC4)ccc31)[C@H](c1ccccc1OCCO)N1[C@H](c3ccccc3)[C@H](c3ccccc3)OC(=O)[C@H]1[C@@H]2C(=O)N1CCc2cc(OC)c(OC)cc2C1 | -0.329 | 0.346 | -0.011 | -0.889 | -1.76 | -0.0229 | 0.0348 (inactive) | -0.686 | -1.14 | 0.512 (inactive) |
| O=C1C2C=CC(C(O)COCc3ccccc3)N(Nc3ccc([N+](=O)[O-])cc3)C2C(=O)N1c1ccccc1 (stereo not given) | -0.26 | 0.619 | -0.617 | -0.105 | -0.0326 | -1.26 | -1.67 (inactive) | -0.25 | -1.01 | 0.315 (inactive) |
| CCN(CC)c1ccc(N2CC=CC34O[C@@H]5/C=C\CCC(C)OC(=O)C5[C@H]3C(=O)N(CCCCCO)[C@@H]4C2=O)cc1 (stereo not given in full) | 0.192 | -0.743 | 0.0376 | 1.56 | -0.863 | 0.423 | 0.158 (inactive) | -0.0486 | 1.29 | 0.697 (inactive) |
| COC(=O)[C@@]1(Cc2ccc(OC)cc2)[C@H]2c3cc(C(=O)N4CCCC4)n(Cc4nc5ccccc5[nH]4)c3C[C@H]2CN1C(=O)c1ccccc1 | -0.43 | 0.685 | -0.44 | -2.01 | -2.35 | -0.128 | -0.773 (inactive) | -0.764 | -0.816 | 0.161 (inactive) |
| COC(=O)[C@@]1(Cc2ccc(OC)cc2)[C@H]2c3cc(C(=O)N4CCCC4)n(CCCNc4ncc(C(F)(F)F)cc4Cl)c3C[C@H]2CN1C(=O)c1ccccc1 | -1.54 | -1.03 | -0.841 | -1.9 | -4.57 | 0.261 | -1.31 (inactive) | -0.873 | -1.28 | -0.577 (inactive) |
| COc1ccc(C(O)C2C=CC3C(=O)N(C)C(=O)C3N2NC(=O)OC(C)(C)C)c2ccccc12 (stereo not given) | -0.844 | -0.769 | -1.99 | 0.18 | -0.463 | -2.62 | 0.549 (inactive) | 0.674 | 0.932 | 1.94 (inactive) |
| C=CC[C@]1(C(=O)N2CCOCC2)N=C(c2ccc(OCCCO)cc2)O[C@H]1c1ccccc1N=[N+]=[N-] | 0.0797 | 0.816 | -0.0586 | -0.094 | -1.8 | 1.23 | 1.17 (inactive) | -0.733 | -1.44 | -0.441 (inactive) |

| Structure (SMILES) | z-score [1] | z-score [2] | z-score [3] | z-score [4] | z-score [5] | z-score [6] | z-score [7] | z-score [8] | z-score [9] | z-score [10] |
| --- | --- | --- | --- | --- | --- | --- | --- | --- | --- | --- |
| COc1ccc([Si](C)(C)[C@@H]2[C@@H](CC(=O)N3CCC[C@H]3CO)O[C@]3(C(=O)N(Cc4cccc(I)c4)c4ccccc43)[C@H]2C)cc1 | -1.08 | 1.24 | -2.59 | -2.92 | -4.52 | -0.646 | -0.0158 (inactive) | -1.08 | -1.48 | -3.17 (inactive) |
| Cc1ccc(S[C@]2(C(=O)NCC(C)C)CC(=O)N(Cc3cc(C(F)(F)F)cc(C(F)(F)F)c3)[C@@H]2c2ccc(CO)cc2)cc1 | -0.174 | 0.518 | -0.527 | -0.741 | -0.744 | -0.444 | -0.612 (inactive) | 0.244 | -0.133 | -0.0187 (inactive) |
| CCOC(=O)C1=CC[C@@H](c2ccccc2)N(S(=O)(=O)c2ccc(C)cc2)[C@H]1c1ccc(CC)cc1 | -0.516 | -0.932 | -0.217 | 0.677 | 0.0825 | 5.94 | -0.149 (inactive) | -0.27 | -1.84 | 1.48 (inactive) |
| CC1CC/C=C\[C@H]2OC34C=CCN(Cc5ccccc5)C(=O)[C@H]3N(C(C)CO)C(=O)[C@@H]4C2C(=O)O1 (stereo not given in full) | 0.278 | -0.979 | 0.679 | 0.998 | -0.182 | 0.554 | 0.219 (inactive) | 1.11 | 0.741 | 0.418 (inactive) |
| C[N+](C)(C)CCCC[C@@H]1NC(=O)[C@@H]2C[C@H](C(=O)NCCCCCN)[C@H](c3ccc(O)cc3)N2C1=O | 1.01 | 0.641 | 0.383 | 0.312 | 0.828 | 1.79 | -0.13 (inactive) | 0.243 | 0.41 | -0.0115 (inactive) |
| Cc1ccc([C@H]2C(C(=O)O)=CCN2S(=O)(=O)c2ccc(C)cc2)cc1 | -0.261 | -0.456 | -0.577 | -0.458 | -0.922 | -1.39 | -0.521 (inactive) | 0.284 | -0.0534 | -0.29 (inactive) |
| OCCCC1=CC(C2CC2)N(Cc2cccc(OC(F)(F)F)c2)CC1 (stereo not given) | -0.346 | 0.643 | 0.43 | -0.522 | 0.0997 | 0.64 | 0.319 (inactive) | 0.48 | 0.572 | 1.83 (inactive) |
| NC(=O)NCC#Cc1ccc2c(c1)[C@]1(C(=O)N2)[C@H](C(=O)O)[C@H]2C(=O)O[C@H](c3ccccc3)[C@H](c3ccccc3)N2[C@@H]1c1ccc(O)cc1 | 0.715 | 0.407 | 0.611 | -0.944 | 0.0565 | -1.43 | -1.56 (inactive) | 0.123 | 0.126 | 1.22 (inactive) |
| COCCOC(=O)N1C(=O)[C@@]2(c3ccccc31)[C@H](c1ccc(OCCO)cc1)N1[C@H](c3ccccc3)[C@H](c3ccccc3)OC(=O)[C@H]1[C@@H]2C(=O)N1CCc2cc(OC)c(OC)cc2C1 | 0.114 | 1.09 | 1.37 | 0.175 | -0.0296 | 0.39 | 3.06 (inactive) | -0.749 | -1.53 | -0.247 (inactive) |
| CCC(CC)C(O)C1C=CC2C(=O)N(c3ccccc3)C(=O)C2N1Nc1ccccc1 (stereo not given) | 0.857 | -1.31 | 1.72 | -0.127 | -0.092 | -1.48 | -2.32 (inactive) | 0.0116 | -0.403 | 0.328 (inactive) |
| COc1ccc([C@H]2C[C@H]3C(I)=C[C@@H]2C(=O)[C@]32CO2)cc1 | -0.87 | 0.698 | -0.856 | -3.23 | -2.81 | -0.22 | 0.315 (inactive) | -0.474 | -0.967 | 0.46 (inactive) |
| COCCCNC(=O)[C@@]1(CCS(=O)(=O)c2ccccc2)N=C(c2ccc(OCCCO)cc2)O[C@H]1c1ccccc1N=[N+]=[N-] | -0.196 | 2.02 | -0.43 | 0.0021 | -2.28 | 0.4 | -0.636 (inactive) | -0.938 | -1.2 | 1.36 (inactive) |
| CC(C)NC(=O)[C@@]1(Cc2ccccc2I)c2ccccc2C(=O)N(Cc2ccccc2Cl)[C@H]1c1ccc(CO)cc1 | -0.271 | 0.0063 | 0.768 | -1.59 | -2.03 | -0.274 | 0.131 (inactive) | 0.0101 | -0.756 | 0.0211 (inactive) |
| CCCC[C@H]1C[C@@H]1[C@@H]1N(P(=O)(c2ccccc2)c2ccccc2)C[C@@](O)(c2ccccc2)CC12CC2 | -3.9 | -0.228 | -5.35 | -3.29 | -4.7 | -2.84 | -0.556 (inactive) | -0.917 | -2.78 | 4.58 (inactive) |
| C[N+](C)(C)CCCC[C@@H]1NC(=O)[C@H]2C[C@@H](C(=O)NCCCCCCNC(=O)CS)[C@@H](c3ccc(O)cc3)N2C1=O | -0.293 | -0.267 | -0.838 | -0.414 | 0.498 | -1.66 | -0.564 (inactive) | 0.164 | -0.0762 | -0.657 (inactive) |
